# Assay outcomes from PubChem.
# Mac1 fbg inh: inhibitors of human CD11b/CD18 binding to fibrinogen; K562 CD11b/CD18 adhesion to fibrinogen, ATPlite luminescence; Mn2+ added to activate the integrin; inhibition, % at 10 µM; actives 0.54% (n = 93,000); AID 1497;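 active = primary inhibition of 50% or more at 10 µM, then 40% or more on retest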
# CYP2C9 activ: activators of human CYP2C9. AID 1024. recombinant CYP2C9, luciferin-H conversion, luminescence; active compounds read high; factor 1 = untreated enzyme, 0 = blocked. P11712. actives 1.4% (n = 96,000). activation factor at 5 µM;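 active = activation factor of 2 or more for CYP2C9 at a 5 µM dose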
# CYP2C9 inh: blocks human cytochrome P450 2C9; P11712; CYP2C9 Supersomes, luciferin-H conversion, luminescence; inhibition, % at 5 µM; actives 20% (n = 96,000); AID 777;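 active = blocking of liver enzyme CYP2C9 beyond about 50% at 5 µM, limit read from the data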
# Mac1 fbg enh: CD11b/CD18-fibrinogen binding enhancement; actives 0.07% (n = 93,000); P05107+P11215; K562 CD11b/CD18 adhesion to fibrinogen, ATPlite luminescence; activation, % at 10 µM;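 active = 10 µM primary screen giving 50% or more activity, confirmed by 40% or more on retest at that dose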
# CYP2C19 act: activators of human cytochrome P450 2C19; 96,000 tested, under 10 active; activation factor at 5 µM; P33261; recombinant CYP2C19, luciferin-H EGE luminescence; active compounds read high; 0 = fully inhibited enzyme, 1 = untreated enzyme;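 active = activation factor of at least 2 at 5 µM in the primary screen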
# Target sequence (P33261 whole entry, looked up): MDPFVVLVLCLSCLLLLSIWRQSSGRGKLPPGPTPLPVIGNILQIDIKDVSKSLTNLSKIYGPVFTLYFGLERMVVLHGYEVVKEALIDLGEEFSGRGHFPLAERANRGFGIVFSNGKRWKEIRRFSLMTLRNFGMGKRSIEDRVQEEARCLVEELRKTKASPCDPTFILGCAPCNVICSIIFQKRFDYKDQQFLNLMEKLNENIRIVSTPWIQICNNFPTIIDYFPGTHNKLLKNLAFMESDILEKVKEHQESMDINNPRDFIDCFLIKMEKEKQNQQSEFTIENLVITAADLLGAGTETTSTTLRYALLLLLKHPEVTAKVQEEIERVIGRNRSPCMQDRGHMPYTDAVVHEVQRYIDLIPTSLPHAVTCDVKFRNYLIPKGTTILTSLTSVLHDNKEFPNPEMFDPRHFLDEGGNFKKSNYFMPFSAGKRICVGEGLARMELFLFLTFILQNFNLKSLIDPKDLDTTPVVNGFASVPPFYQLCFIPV
# CYP2C19 inhib: inhibitors of human CYP2C19 | inhibition, % at 5 µM | actives 21% (n = 96,000) | AID 778 | CYP2C19 Supersomes, luciferin-H EGE luminescence, 30 min;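 active = CYP2C19 inhibition above a set limit at 5 µM in the primary screen, cut at about 50% in these data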
# Hits are given with their value; n = inactive; x = no result given. Hits are enriched below; roughly 28% of the tested compounds scored in any of these assays.
SMILES,Mac1 fbg inh,CYP2C9 activ,CYP2C9 inh,Mac1 fbg enh,CYP2C19 act,CYP2C19 inhib
COc1ccc(N2CCN(C(=O)c3ccc(NS(=O)(=O)c4ccc(F)c(F)c4)cc3)CC2)cc1,n,n,93,n,n,n
O=C(CSCc1ccccc1)NNC(=S)Nc1cccc(Cl)c1Cl,n,n,87,n,n,n
Cc1ccc(N/C(SCc2ccccc2C)=C(/C#N)C(=O)NCc2ccco2)cc1C,n,n,79.5,n,n,n
CCOC(=O)c1c(-c2ccccc2)nc2c(C)cccn12,x,n,n,x,n,n
Cn1c(SCC(=O)NC2CCCC2)nc2cccnc21,n,n,n,n,n,n
Cc1onc(-c2ccccc2)c1C(=O)Nc1sc2c(c1C#N)CCC2,x,n,68,x,n,n
Cc1c(NS(=O)(=O)c2cccc3nsnc23)c(=O)n(-c2ccccc2)n1C,n,x,x,n,x,x
CSc1nc2ccc(NS(=O)(=O)c3ccc4c(c3)OCCO4)cc2s1,n,n,84.5,n,n,100.4
O=C(COc1ccc(Cl)cc1Cl)NC1CCSC1=O (centres undefined),n,n,60.2,n,n,95.7
COc1ccc(C(=O)c2ccccc2)c2c(O)ccc(C(=O)c3ccccc3)c12,51.0,n,n,n,n,n
CCC(=O)Nc1ccc(NC(=O)CSc2nnnn2-c2cccnc2)cc1C,n,n,n,n,n,n
C=CCN(C(=O)CNS(=O)(=O)c1ccccc1)C(C(=O)NCCOC)c1ccncc1 (centres undefined),n,n,n,n,n,n
COc1ccccc1S(=O)(=O)Cc1ccc(C(=O)NCCN2CCCCCC2)o1,n,n,n,n,n,n
O=C(COc1ccc(Cl)cc1Cl)Nc1c(-c2cccs2)nc2ccccn12,n,x,x,n,x,x
COc1ccc(S(=O)(=O)N(C)CC(=O)Nc2cccc(C(C)=O)c2)cc1Cl,n,n,n,n,n,93
Cc1ccc(C(=O)NNc2cc(=O)n(C)c(=O)n2C)cc1C,n,x,x,n,x,x
O=C1Oc2ccccc2C2(O)C3CCCCCC3C12 (centres undefined),n,n,n,n,n,95.0
COc1cc(OC)cc(-c2cc3nc(C)c(CCC(=O)NC(C)CCc4ccco4)c(C)n3n2)c1 (centres undefined),n,n,n,n,n,n
Cc1nn(-c2ccccc2)c2c1C(c1c(C)[nH]c(C#N)c1C)C(C#N)=C(N)O2 (centres undefined),n,n,87,n,n,74
O=C(c1ccco1)N1CCN(c2ncnc3c2oc2ccccc23)CC1,n,n,n,n,n,61.5
CCOCC(=O)NCc1ccc2c(c1)OCO2,n,n,n,n,n,n
CCc1ccc(OC)c(S(=O)(=O)Nc2ccccc2C)c1,n,n,73.3,n,n,n
O=C1c2ccccc2C(=O)N1CN(C(=O)COc1ccccc1)c1ccccc1,n,n,n,n,n,58
Cc1n[nH]c(C)c1S(=O)(=O)N1CCOCC1,x,n,n,x,n,n
COC(=O)c1ccccc1NC(=O)COC(=O)c1ccc(C)c(NC(=O)c2ccco2)c1,n,n,75,n,n,57
SMILES,Mac1 fbg inh,CYP2C9 activ,CYP2C9 inh,Mac1 fbg enh,CYP2C19 act,CYP2C19 inhib
Cn1c(CN2CCCCC2)nc2cc(NS(=O)(=O)c3ccc(Cl)cc3)ccc21,x,n,67,n,n,n
Cn1nc(C(=O)Nc2c(-c3ccccc3)nc3sccn23)c2ccccc2c1=O,n,n,n,n,n,n
CCC(Sc1nc2ccccc2s1)C(=O)Nc1nnc(C)s1 (centres undefined),n,n,67,n,n,n
Cc1ccc(C(=O)C[n+]2ccc(-c3nnc4n3CCC4)cc2)cc1,n,x,x,n,x,x
CSc1cc(-c2ccc(Cl)cc2)c(C(=O)NN)s1,x,n,65,x,n,70
Cc1onc(-c2c(Cl)cccc2Cl)c1C(=O)N1CCc2ccccc2C1,x,n,73,x,n,77
CC(=O)NCCOC(=O)Nc1ccncc1,n,n,62,n,n,n
CCOC(=O)CSC1=C(C#N)C(c2ccc3c(c2)OCO3)CC(=O)N1 (centres undefined),n,n,n,n,n,n
CCc1cc2c(CN3CCN(CC)CC3)cc(=O)oc2cc1O,n,n,n,n,n,n
CCOC(=O)C1=C(CN2c3ccccc3CC2C)NC(=O)NC1c1ccccc1 (centres undefined),n,n,n,n,n,n
Cn1cnc(S(=O)(=O)N2CCc3ccccc32)c1,n,n,n,n,n,n
O=C(CCS(=O)(=O)c1ccc(Cl)cc1)N1CCN(c2ccccc2F)CC1,n,n,n,n,n,n
COc1ccc(CCNC(=O)c2ccc(CNS(=O)(=O)c3ccc(C(C)(C)C)cc3)cc2)cc1OC,n,x,x,n,x,x
